Assay results: PubChem BioAssay (NCI)
Several values for one entry are separate records, joined by “and”; a condition that tells them apart may be missing. Equal entries are not always repeated. About 79,000 compounds went through this panel and 15% of them were active in at least one assay; those are over-represented in the sample as a whole. More than one record can exist for a structure, and the calls need not agree. Activity calls are given as the source filed them. Cut-off read from the data, not from the text of the source: active = growth inhibition above about 70%; inactive = the rest. Where a SMILES comes first, the peptide text is derived from it. The star is where a group is joined. Boc = CC(C)(C)OC(=O)*

Assays:
[1] = NCI Yeast Anticancer Drug Screen. Data for the rad50 strain (AID 155);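 note: 0% = growth of vehicle-only cultures of the same strain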; conditions: S. cerevisiae rad50 strain growth inhibition; at 50.0 µM; stronger effect = higher value
In short: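 Cells are treated with compound, grown, and their growth is then scored against vehicle-only cultures of the same repair-deficient yeast strain.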

[2] = NCI Yeast Anticancer Drug Screen. Data for the mec2-1 strain (AID 157); conditions: S. cerevisiae mec2-1 strain, at 50.0 µM, stronger effect = higher value
In short: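 Compounds were applied to mec2-1 yeast cells. Their growth was then compared with that of vehicle-treated cultures to give growth inhibition.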

[3] = NCI Yeast Anticancer Drug Screen. Data for the sgs1 mgt1 strain (AID 161);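 note: 0% = growth of cultures given vehicle only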; conditions: S. cerevisiae sgs1 mgt1 strain, at 50.0 µM, stronger effect = higher value
In short: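 Percent growth inhibition was derived by comparing compound-exposed mutant yeast with vehicle-exposed cultures. The strain carries alterations in DNA damage repair.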

[4] = NCI Yeast Anticancer Drug Screen. Data for the cln2 rad14 strain (AID 165);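 note: 0% = growth equal to vehicle treated cultures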; conditions: S. cerevisiae cln2 rad14 strain, at 50.0 µM, stronger effect = higher value
In short: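 Strain: cln2 rad14 yeast, altered in cell cycle control and DNA damage repair. Read-out: growth inhibition vs vehicle.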

[5] = NCI Yeast Anticancer Drug Screen. Data for the bub3 strain (AID 167); conditions: S. cerevisiae bub3 mutant strain, at 50.0 µM, stronger effect = higher value
In short: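 Part of a panel of yeast mutants defective in DNA damage repair or cell cycle regulation. Each strain is grown with compound, and inhibition is calculated relative to solvent-treated cultures.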

[6] = NCI Yeast Anticancer Drug Screen. Data for the mlh1 rad18 strain (AID 175); conditions: S. cerevisiae mlh1 rad18 strain growth inhibition; at 50.0 µM; stronger effect = higher value
In short: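 A repair-deficient yeast strain is exposed to test compound, and growth is scored relative to vehicle-treated controls.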

Measured: growth inhibition

O=C(O)c1cccnc1
inactive: [1] 18.2% and 13.2% | [2] 5.35% and -7.8% | [3] -4.15% and -10% | [4] 2.65% and -2.6% | [5] 5.65% and -0.1% | [6] 18.5% and 16.7%

CC(Cc1ccccc1)NC(=O)c1ccccc1 (configuration not stated)
inactive: [1] 18.2% and 5.45% | [2] 3.3% and -1.1% | [3] -19.9% and -2.25% | [4] -93.5% and -7.65% | [5] -14.9% and 2.45% | [6] 7.4% and -5.3%

OCC(O)C1OC(Oc2ccccc2)C(O)C(O)C1O (configuration not stated)
inactive: [1] 2.5% and 35.6% | [2] 32.9% and -1.85% | [3] -6.75% and 4.1% | [5] 31.3% and 7.35% | [6] 24% and 17.4%

C=CCC1=C(C)C(OC(=O)C=C(C)C)CC1=O (configuration not stated)
inactive: [1] 19.8% and -4.3% | [2] -4% and -13.8% | [3] -6.15% and -6% | [4] 0.25% and -26.2% | [5] 3.6% and -13.3% | [6] -22% and -37%

O=C(O)/C=C/C(=O)Nc1ccccc1
inactive: [1] -4.8% and -26.8% | [2] -18.7% and -22% | [3] -11.8% and -14.3% | [4] 0.25% and -30.4% | [5] -2.8% and -10.2% | [6] 4.15% and -1.65%

Cc1cc(C(=O)O)c(CN2C(=O)c3ccccc3C2=O)c(=O)n1C
inactive: [1] -11.3% and -1.15% | [2] 20.4% and -14.3% | [3] 2.45% and -7.1% | [4] -6.3% and 6.85% | [5] 12.1% and -19.1% | [6] -18.9% and 9.45%

CC(=O)CCC1CC(=O)OC1(C)C (configuration not stated)
inactive: [1] -37.6% and 0.75% | [2] -30% and -11.2% | [3] -14.3% and -15.4% | [4] 7.85% and -5.75% | [5] -26.2% and -5.35% | [6] -26.2% and 23.8%

C/C=C/C=C/c1cc2cc3c(c(O)c2c(=O)[nH]1)C1(CC3)C(O)=c2c(=O)c3c(=O)cc(OC)c(=O)c=3c(=O)c2=C1O (configuration not stated)
active: [1] 86.8% and 80.7% | [2] 89.8% and 74.3% | [3] 88.7% and 75.2% | [5] 83% and 80.5% | [6] 78.6%
81.8% (active) and 60% (inactive): [4]

COC(=O)C(C)NC(=O)C(CCSC)NC(=O)C(Cc1ccccc1)NC(=O)OC(C)(C)C (stereo not drawn) (Boc-Phe-Met-Ala-OMe; configuration not given here)
inactive: [1] -7.05% and 1.75% | [2] -15.3% and 1.15% | [3] 2.4% and 6.3% | [4] 5.05% and 10.7% | [5] 0.15% and -11.9% | [6] 12.4% and -70.9%

O=C(O)c1cc([N+](=O)[O-])ccc1Nc1ccccc1
inactive: [1] 10.8% and -9.95% | [2] 0.2% and -12.4% | [3] -7.05% and -3.35% | [4] 31.6% and -28.6% | [5] 18.6% and -3.55% | [6] 18.1% and -6.2%

COC(=O)CCC1C(C)(C(C)=O)CCC2C1(C)CCC1(C)C3CC(C)(C)CCC3(C)CCC21C (configuration not stated)
inactive: [1] 1.65% and 1.05% | [2] 1.05% and -5.35% | [3] -11.8% and -15.2% | [4] -7.8% and -3.65% | [5] -3.9% and -2.15% | [6] 13.8% and 4.4%

COC(=O)/C=C\C(=O)O
inactive: [1] -4.95% and 5.05% | [2] -4.85% and -16.4% | [3] -1.75% and -2.6% | [4] -15.7% and -17.2% | [5] 3.35% and -23.7% | [6] 14.2% and 8.65%

C/C=C(\C)C(=O)O
inactive: [1] 17.6% and -9.95% | [2] 9.3% and -5.05% | [3] -4.9% and -41.8% | [4] 13.2% and 2.25% | [5] 11.4% and -42.2% | [6] 25% and 9.75%
